CHX counter = counter-screen hit for Shiga toxin inhibitors, cycloheximide | cell reporter, cycloheximide protein synthesis inhibition counterscreen | max response, % | hit rate 12% among 300,000; in the data active = max response mostly above about 13%, no sharp cut-off; inactive = mostly below about 14%; also: read at 38.3 µM for the half of the compounds with a filed dose; 0% is about no effect
MARV entry inh = inhibitors of Marburg virus binding or cell entry | AID 540276 | Marburg virus pseudotyped entry inhibition, cell reporter | Potency, µM (highest dose often 37.8 µM), without a hit: at the highest dose activity change, negative = inhibition, usual class: inhibitors | hit rate 1.8% among 300,000; calls by dose curve; tested in HEK293 cells; also: potency is read from the fitted curve at half-maximal effect; % is scaled to controls: 0 for no effect and ±100 for the full control effect
Pf growth 96h = P. falciparum growth inhibition at 96 hour, primary screen for plastid delayed-death inhibitors; P. falciparum luciferase reporter growth, 96 h; Potency, µM (highest dose often 28.7 µM), without a hit: at the highest dose activity change, negative = inhibition, usual class: inhibitors; hit rate 6.9% among 320,000; AID 504834; also: potency is read from the fitted curve at half-maximal effect; % is scaled to controls: 0 for no effect and ±100 for the full control effect
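Infected RBCs, 2% Hct / 0.05% parasitemia final; luciferase-reporter P. falciparum; cpd 96 h, 37 C, 5% CO2; luciferase detection reagent; luminescence.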
Pf growth 48h = P. falciparum growth inhibition at 48 hours (one generation); P. falciparum luciferase growth in erythrocytes, 48 h; Potency, µM (top dose mostly 28.7 µM), for inactives: top-dose activity change, negative = inhibition, usual class: inhibitors; AID 504832; hit rate 5.9% among 310,000; also: potency is read from the fitted curve at half-maximal effect; % is scaled to controls: 0 for no effect and ±100 for the full control effect
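Here the parasites carry a stable luciferase gene and grow inside erythrocytes in Albumax-based RPMI medium with compound for one erythrocytic cycle. Activity is scored as loss of luminescent signal.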
Lassa entry inh = Lassa virus entry inhibition; Lassa virus pseudotype entry inhibition, cell reporter; Potency, µM (series often up to 37.9 µM), for the others: top-dose activity change, negative = inhibition, usual class: inhibitors; hit rate 1.2% among 300,000; AID 540256; calls by dose curve; tested in HEK293 cells; also: potency is read from the fitted curve at half-maximal effect; % is scaled to controls: 0 for no effect and ±100 for the full control effect; nearly all actives have a fitted effect of over 50% in size
Shiga inhibitor = inhibitors of Shiga toxin in Vero cells; Vero cells, Shiga toxin protein synthesis inhibition reporter; hit rate 9.2% among 290,000; inhibition, % at 38.7 µM; in the data active = inhibition mostly above about 28%, no sharp cut-off; inactive = mostly below about 43%; also: 0% is about no effect
Starred values were filed as active, the others as inactive; u = inconclusive; x = no result shown; [ ] = dose if it differs, or a comment. Sampled rows, rich in hits. Any-hit rate of the full collection: about 19%. Unless noted, calls follow the shape of the dose curve; as a rule, active = well fitted inhibition curve with a large enough effect; inconclusive = small, poorly fitted or top-dose-only effect, or another doubt; inactive = no such curve, though single readings can be large or run the other way.

SMILES	CHX counter	MARV entry inh	Pf growth 96h	Pf growth 48h	Lassa entry inh	Shiga inhibitor
COc1cccc(/C=N/NC(=O)CNC(=O)/C=C\c2ccccc2)c1O	28.0*	x	-8.9%	4.9%	x	41.3*
CN1C(=O)c2ccccc2C(O)c2ccccc21 (stereo unspecified)	x	-2.8%[46.1 µM]	x	x	-0.8%[46.1 µM]	x
Cc1ccc2oc(=O)c3cnn(CC(=O)Nc4cccc(C(F)(F)F)c4)c3c2c1	x	-18.3%[46.1 µM]	x	x	-3.3%[46.1 µM]	x
Cc1cccc(C)c1OCC(=O)N/N=C/c1cccn1C	0.5	21.2%	u	-14.1%	-23.4%	13.2
CCOC(=O)C1CCCN(C(=O)c2cccc(N3C(=O)c4ccccc4C3=O)c2)C1 (stereo unspecified)	x	x	-12.1%	u	x	x
O=S(=O)(c1cccc(-c2nc3n(n2)Cc2ccccc2-3)c1)N1CCCC1	-2.0	0.4%	98.7%	x	10.1%	1.7
COc1ccc(NC(=O)CSc2ccc(-c3sc(C)nc3C)nn2)cc1OC	18.6	u	13.1µM*	u	-17.3%	-8.6
CC(=O)c1cn(CC(=O)Nc2ccccc2C(F)(F)F)c2ccccc12	-2.3	x	u	-0.1%	x	x
COc1ccc(S(=O)(=O)Nc2cccc3cccnc23)cc1	15.0	x	x	x	x	-8.2
CCOC(=O)c1ccccc1NC(=O)N(Cc1ccc(CC)cc1)Cc1cn[nH]c1-c1ccc(OC)cc1	x	u	x	x	-2.4%[46.1 µM]	x
N/C(=N\OC(=O)/C=C/c1ccccc1Cl)c1cccnc1	63.3*	u	u	97.4%	-14.4%	112.3*
COc1cc(/C=C\C(=O)NCc2ccc3c(c2)cc(C)n3C)cc(OC)c1OC	-3.3	5.17µM*	7.38µM*	11.7µM*	u	23.2
CC(Oc1ccccc1F)C(=O)NCC1(N2CCOCC2)CCCCC1 (stereo unspecified)	x	-2.1%[46.1 µM]	x	x	11.9%[46.1 µM]	x
COc1cccc(C(=O)Nc2ccccc2F)c1	30.0*	u	31.9%	79.7%	19.4%	98.2*
CCN(CC(=O)NC(C)C)C(=O)Cc1ccc(C)c(C)c1	-0.3	u	-10.7%	-6.6%	1.9%	4.1
COC(=O)c1sccc1NC(=O)Nc1ccc(F)cc1	29.8*	x	-12.2%	28.1%	x	20.3
COc1ccc(C(=O)NCCS(=O)(=O)NCC2CCCO2)cc1 (stereo unspecified)	x	2.6%[46.1 µM]	u	5.0%	-1.5%	x
Cc1cc(NC2CCCCC2)nc(N2CCOCC2)n1	2.8	u	130.3%	2.0%	2.4%	-4.0
Cc1ccc(Nc2nc(C(=O)NCc3ccco3)cs2)cc1	20.2	u	u	u	u	40.5
O=C(CN(c1ccccn1)S(=O)(=O)c1ccccc1)Nc1ccccc1	-2.4	x	4.6%	20.1%	x	2.0
Cc1ccccc1CN1C(=O)c2ccccc2S(=O)c2ccc(C(=O)NCc3ccco3)cc21 (stereo unspecified)	x	2.5%[46.1 µM]	x	x	-18.0%[46.1 µM]	x
CCN(CC)CC(=O)Nc1c(C)cccc1C	-1.8	u	-18.8%	u	-3.7%	12.9
COc1ccc2nc(NC(=O)CN(C)S(=O)(=O)c3cccs3)sc2c1	23.3*	1.1%	u	-21.6%	-10.7%	58.4*
COc1cc(C(CCN2CCCC(C)C2)c2c(OC)cc(OC)c3c(C)cc(=O)oc23)cc(OC)c1OC (stereo unspecified)	-4.4	x	x	x	x	-7.9
CCN(CC)CCCNC(=O)c1ccc2c(c1)N(Cc1c(F)cccc1Cl)C(=O)c1ccccc1S2	x	6.31µM*	x	x	u	x
SMILES	CHX counter	MARV entry inh	Pf growth 96h	Pf growth 48h	Lassa entry inh	Shiga inhibitor
CCOc1cc(NC(=S)NCCc2ccccc2)c(OCC)cc1NC(C)=O	2.0	-32.9%[46.1 µM]	4.4%	-6.6%	13.3%	-14.4
Cc1cccc2nc(CSc3ccc(Cl)cc3)cn12	48.8*	u	u	50.6%	u	91.1*
CCCCN(C(=O)c1cccc2c(=O)c(C)c(-c3ccccc3)oc12)c1ccccc1	0.2	u	4.15µM*	u	11.6µM*	-10.1
O=C(CSc1nnc(-c2ccccn2)n1Cc1ccccc1)NC1CCCC1	9.1	2.1%[46.1 µM]	u	8.28µM*	-11.2%	-23.3
O=C1CC(C(=O)Nc2cccc3ccccc23)C2(CCCC2)O1 (stereo unspecified)	9.7	18.9%	1.47µM*	22.2%	-3.9%	12.2
COc1ccc(OCC(=O)OC(C)CN2CCCCC2)cc1 (stereo unspecified)	6.4	-14.5%	3.0%	6.7%	23.2%	-3.1
Cc1ccccc1NC(=O)COC(=O)Cc1cccc(C(F)(F)F)c1	1.1	2.1%	-7.8%	-41.8%	2.4%	-11.3
O=C(CN1C(=O)CSc2ccc(S(=O)(=O)N3CCCCC3)cc21)NCc1ccccc1Cl	3.6	x	31.1%	u	x	-4.3
CCc1nc(SCc2ccc(Br)cc2)n[nH]1	25.9*	u	-7.1%	76.7%	16.2%	115.7*
CS(=O)(=O)c1ccc(Cl)c(NC(=O)COC(=O)C23CC4CC(CC(C4)C2)C3)c1	x	x	8.28µM*	5.22µM*	x	x
COc1cc([N+](=O)[O-])ccc1NC(=S)Nn1cnnc1	-3.3	x	9.5%	11.3%	x	-32.8
CCNc1nc(Oc2ccccc2)nc(OC(C)C(=O)OCC)n1 (stereo unspecified)	-0.3	0.0%	-20.7%	-12.9%	-11.4%	16.0
Cc1ccc2nc(-c3ccc(NC(=O)COc4c(C)ccc(C)c4C)cc3)sc2c1	x	23.7%[46.1 µM]	x	x	2.2%[46.1 µM]	x
C/C(=N\NC(=O)c1ccccc1OCc1ccc(F)cc1)c1ccccn1	x	x	4.15µM*	1.47µM*	x	x
COC1=CC(=O)O[C@@H](/C=C/c2ccccc2)C1	x	18.4%	36.8%	17.9%	x	x
Nc1ccc(C(=O)N/N=C/c2cccc(Oc3ccccc3)c2)cc1	30.0*	x	u	8.8%	x	33.0
COc1ccc(NC(=O)Nc2cccc(Cl)c2Cl)c(OC)n1	-1.2	u	9.28µM*	u	-9.0%[46.1 µM]	12.2
COc1ccc(NC(=O)Nc2nnc(-c3cccs3)s2)cc1	24.9*	1.8%	54.8%	-7.8%	x	61.2*
CC(=O)O[C@]1(C(C)=O)CCC2C3C=C(C)C4=CC(=O)CC[C@]4(C)C3CC[C@@]21C (stereo partly specified)	6.7	x	u	u	x	3.6
Clc1ccc(CSc2ccc(-c3ccco3)nn2)cc1	23.4*	6.0%[46.1 µM]	35.9%	146.5%	20.1%	125.6*
CCn1cc(S(=O)(=O)N2CCN(c3ccc(Cl)cc3)CC2)cn1	-0.9	-27.2%	-13.7%	49.9%	-23.5%	-5.1

Screens: PubChem, National Center for Advancing Translational Sciences (NCATS)
